# Source: article PMC7862700, “An all-to-all approach to the identification of sequence-specific readers for epigenetic DNA modifications on cytosine”
# Assays:
# Test in all cases: DAPPL (digital affinity profiling via proximity ligation, sequencing); 10 mM Tris-HCl pH 7.5, 50 mM NaCl, 1 mM DTT, 4% glycerol, room temperature, 30 min; GST-TFs on glutathione beads, 16-mer random dsDNA library, 0.1% formaldehyde crosslink after washing; high values mean tight binding
# FEV = target: T1, FEV (Homo sapiens, UniProt Q99581 1-238); conditions: protein: recombinant; tags: N-terminal GST; dsDNA, one strand shown
# T1 sequence: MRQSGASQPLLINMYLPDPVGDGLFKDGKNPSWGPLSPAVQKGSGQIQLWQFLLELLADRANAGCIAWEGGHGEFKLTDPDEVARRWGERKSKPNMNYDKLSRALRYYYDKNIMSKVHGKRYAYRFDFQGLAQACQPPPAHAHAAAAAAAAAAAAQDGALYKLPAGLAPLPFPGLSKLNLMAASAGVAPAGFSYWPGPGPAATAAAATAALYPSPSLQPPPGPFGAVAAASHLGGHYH
# Method in brief: (§1)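 In yeast, human transcription factors were expressed with a GST fusion, then pulled down on glutathione beads and given DNA barcodes. Pooled with a tag-only sample, they were exposed to 200 nmole of a 16-mer random double-stranded DNA library (Tris/NaCl/DTT/glycerol buffer, room temperature, 30 min), washed, crosslinked with 0.1% formaldehyde, proximity-ligated using BsaI/T4 ligase for 1 h at 37 °C, PCR-amplified and read on an Illumina NextSeq500. Each hexamer's frequency of reads for a factor, divided by the matching frequency for the tag-only sample, gives the binding signal.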
# ETV5 = ETV5 (Homo sapiens, UniProt P41161 1-510); conditions: protein: recombinant; tags: N-terminal GST; dsDNA, one strand shown
# ETV5, sequence (P41161 whole entry): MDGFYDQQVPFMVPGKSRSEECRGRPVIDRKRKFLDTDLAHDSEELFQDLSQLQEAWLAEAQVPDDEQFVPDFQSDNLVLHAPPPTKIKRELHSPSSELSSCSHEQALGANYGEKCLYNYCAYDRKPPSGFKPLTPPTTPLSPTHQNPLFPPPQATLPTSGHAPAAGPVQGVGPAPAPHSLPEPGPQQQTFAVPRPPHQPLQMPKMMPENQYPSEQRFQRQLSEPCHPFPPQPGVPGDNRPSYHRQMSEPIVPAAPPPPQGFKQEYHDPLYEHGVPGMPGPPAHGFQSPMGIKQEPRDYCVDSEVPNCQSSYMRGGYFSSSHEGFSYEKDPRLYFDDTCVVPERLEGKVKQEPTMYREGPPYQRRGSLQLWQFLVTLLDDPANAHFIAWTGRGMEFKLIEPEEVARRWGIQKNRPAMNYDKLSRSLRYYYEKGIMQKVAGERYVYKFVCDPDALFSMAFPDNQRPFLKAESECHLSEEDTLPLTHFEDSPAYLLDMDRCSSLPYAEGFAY
# Method in brief: as §1
# HSF1 = HSF1 (Homo sapiens, UniProt Q00613 1-529); conditions: protein: recombinant; tags: N-terminal GST; chain copies: 3; dsDNA, one strand shown
# HSF1, sequence (Q00613 whole entry): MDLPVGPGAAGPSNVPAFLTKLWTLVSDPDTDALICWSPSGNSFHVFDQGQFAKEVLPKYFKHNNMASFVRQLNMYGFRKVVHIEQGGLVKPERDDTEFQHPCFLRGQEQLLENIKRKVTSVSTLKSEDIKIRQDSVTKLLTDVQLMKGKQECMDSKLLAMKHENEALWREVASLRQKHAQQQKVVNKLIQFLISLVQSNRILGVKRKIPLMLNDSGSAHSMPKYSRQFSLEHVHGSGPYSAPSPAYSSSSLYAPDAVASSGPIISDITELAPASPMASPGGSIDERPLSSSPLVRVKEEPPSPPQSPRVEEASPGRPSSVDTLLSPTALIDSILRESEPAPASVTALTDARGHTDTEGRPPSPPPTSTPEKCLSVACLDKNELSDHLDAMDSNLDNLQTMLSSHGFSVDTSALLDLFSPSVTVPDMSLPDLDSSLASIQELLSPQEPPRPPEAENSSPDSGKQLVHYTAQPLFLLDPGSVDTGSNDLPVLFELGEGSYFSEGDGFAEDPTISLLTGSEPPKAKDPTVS
# Method in brief: as §1
# SPIC = target: T2, SPIC (Homo sapiens, UniProt Q8N5J4 1-248); conditions: protein: recombinant; tags: N-terminal GST; dsDNA, one strand shown
# T2 sequence: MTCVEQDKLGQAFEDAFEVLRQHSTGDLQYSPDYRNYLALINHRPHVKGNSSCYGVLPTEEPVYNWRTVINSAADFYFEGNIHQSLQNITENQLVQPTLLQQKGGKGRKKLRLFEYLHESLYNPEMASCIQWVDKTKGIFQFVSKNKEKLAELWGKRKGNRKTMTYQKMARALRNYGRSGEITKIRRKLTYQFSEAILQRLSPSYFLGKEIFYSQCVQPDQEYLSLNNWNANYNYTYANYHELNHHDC
# Method in brief: as §1
# ELF4 = ELF4 (Homo sapiens, UniProt Q99607 1-663); conditions: protein: recombinant; tags: N-terminal GST; dsDNA, one strand shown
# ELF4, sequence (Q99607 whole entry): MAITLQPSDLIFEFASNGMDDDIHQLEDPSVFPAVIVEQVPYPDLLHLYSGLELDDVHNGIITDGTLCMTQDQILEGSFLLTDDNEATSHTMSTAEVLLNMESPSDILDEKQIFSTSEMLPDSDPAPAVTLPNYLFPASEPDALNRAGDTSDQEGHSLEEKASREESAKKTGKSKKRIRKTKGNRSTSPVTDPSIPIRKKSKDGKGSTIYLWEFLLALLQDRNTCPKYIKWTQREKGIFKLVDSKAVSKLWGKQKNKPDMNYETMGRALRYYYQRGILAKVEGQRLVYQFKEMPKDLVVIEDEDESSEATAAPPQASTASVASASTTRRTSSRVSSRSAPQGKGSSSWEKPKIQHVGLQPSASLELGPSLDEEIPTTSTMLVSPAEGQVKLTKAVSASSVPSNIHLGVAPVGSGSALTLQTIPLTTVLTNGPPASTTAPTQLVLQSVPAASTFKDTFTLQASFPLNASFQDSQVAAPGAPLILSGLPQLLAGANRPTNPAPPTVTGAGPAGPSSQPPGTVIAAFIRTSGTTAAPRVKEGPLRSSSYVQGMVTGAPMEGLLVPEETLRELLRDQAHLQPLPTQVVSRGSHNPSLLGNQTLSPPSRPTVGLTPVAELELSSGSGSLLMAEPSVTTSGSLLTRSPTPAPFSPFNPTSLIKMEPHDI
# Method in brief: as §1
# ELK4 = target: T3, ELK4 (Homo sapiens, UniProt P28324-2 1-405); conditions: protein: recombinant; tags: N-terminal GST; dsDNA, one strand shown
# T3 sequence: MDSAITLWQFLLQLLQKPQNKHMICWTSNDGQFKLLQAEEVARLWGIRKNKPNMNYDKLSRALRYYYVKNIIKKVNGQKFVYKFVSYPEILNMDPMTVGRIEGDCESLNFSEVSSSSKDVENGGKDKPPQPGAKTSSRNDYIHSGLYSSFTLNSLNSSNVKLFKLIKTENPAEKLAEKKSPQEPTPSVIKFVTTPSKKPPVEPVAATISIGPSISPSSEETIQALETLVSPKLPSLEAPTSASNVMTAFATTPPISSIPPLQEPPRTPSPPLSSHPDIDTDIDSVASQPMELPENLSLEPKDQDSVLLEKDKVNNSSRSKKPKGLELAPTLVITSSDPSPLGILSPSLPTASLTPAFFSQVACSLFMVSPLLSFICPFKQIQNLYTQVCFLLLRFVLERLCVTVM
# Method in brief: as §1
# ETV2 = target: T4, ETV2 (Homo sapiens, UniProt O00321 1-342); conditions: protein: recombinant; tags: N-terminal GST; dsDNA, one strand shown
# T4 sequence: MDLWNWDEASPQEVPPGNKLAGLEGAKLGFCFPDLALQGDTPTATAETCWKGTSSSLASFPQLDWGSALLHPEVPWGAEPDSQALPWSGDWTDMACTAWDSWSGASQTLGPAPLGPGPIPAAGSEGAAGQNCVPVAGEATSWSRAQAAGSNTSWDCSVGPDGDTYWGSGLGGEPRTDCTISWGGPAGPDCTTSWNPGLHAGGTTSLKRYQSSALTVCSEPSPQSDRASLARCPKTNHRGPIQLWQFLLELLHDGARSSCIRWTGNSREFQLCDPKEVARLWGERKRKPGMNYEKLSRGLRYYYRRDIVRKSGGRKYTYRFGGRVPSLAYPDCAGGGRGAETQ
# Method in brief: as §1
# ELF3 = target: T5, ELF3 (Homo sapiens, UniProt P78545 1-371); conditions: protein: recombinant; tags: N-terminal GST; dsDNA, one strand shown
# T5 sequence: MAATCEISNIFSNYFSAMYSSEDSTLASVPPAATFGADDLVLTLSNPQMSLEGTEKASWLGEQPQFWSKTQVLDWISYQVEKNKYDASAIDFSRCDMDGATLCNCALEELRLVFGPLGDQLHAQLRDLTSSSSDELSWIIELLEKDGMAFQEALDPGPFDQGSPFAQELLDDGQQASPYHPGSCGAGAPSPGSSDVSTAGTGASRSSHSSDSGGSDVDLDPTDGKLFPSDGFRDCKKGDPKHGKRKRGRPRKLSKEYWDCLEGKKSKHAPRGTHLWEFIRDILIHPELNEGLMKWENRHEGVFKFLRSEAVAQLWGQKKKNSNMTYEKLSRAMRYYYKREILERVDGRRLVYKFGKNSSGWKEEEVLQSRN
# Method in brief: as §1
# CRX = CRX (Homo sapiens, UniProt O43186 1-299); conditions: protein: recombinant; tags: N-terminal GST; dsDNA, one strand shown
# CRX, sequence (O43186 whole entry): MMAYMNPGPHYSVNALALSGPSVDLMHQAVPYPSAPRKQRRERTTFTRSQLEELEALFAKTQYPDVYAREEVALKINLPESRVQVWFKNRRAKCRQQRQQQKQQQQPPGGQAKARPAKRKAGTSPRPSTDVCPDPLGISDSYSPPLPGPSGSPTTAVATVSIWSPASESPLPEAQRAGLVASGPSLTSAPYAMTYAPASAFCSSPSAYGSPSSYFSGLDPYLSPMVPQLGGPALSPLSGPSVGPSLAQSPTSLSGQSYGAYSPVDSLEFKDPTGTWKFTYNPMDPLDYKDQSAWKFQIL
# Method in brief: as §1
# ETV1 = ETV1 (Homo sapiens, UniProt P50549 1-477); conditions: protein: recombinant; tags: N-terminal GST; dsDNA, one strand shown
# ETV1, sequence (P50549 whole entry): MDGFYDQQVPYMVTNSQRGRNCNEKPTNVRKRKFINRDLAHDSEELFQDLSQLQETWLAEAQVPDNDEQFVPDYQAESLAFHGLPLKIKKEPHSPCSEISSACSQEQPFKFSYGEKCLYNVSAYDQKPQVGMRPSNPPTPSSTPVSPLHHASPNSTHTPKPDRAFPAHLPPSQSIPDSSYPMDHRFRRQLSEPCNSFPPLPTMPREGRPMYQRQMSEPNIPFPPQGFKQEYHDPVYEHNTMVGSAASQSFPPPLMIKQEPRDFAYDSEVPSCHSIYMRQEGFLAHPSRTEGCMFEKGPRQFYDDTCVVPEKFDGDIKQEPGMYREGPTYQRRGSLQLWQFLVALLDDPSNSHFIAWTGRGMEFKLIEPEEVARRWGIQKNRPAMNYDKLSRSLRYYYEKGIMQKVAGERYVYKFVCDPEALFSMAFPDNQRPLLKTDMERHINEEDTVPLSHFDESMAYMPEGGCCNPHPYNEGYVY
# Method in brief: as §1
# ERF = target: T6, ERF (Homo sapiens, UniProt P50548 1-548); conditions: protein: recombinant; tags: N-terminal GST; dsDNA, one strand shown
# T6 sequence: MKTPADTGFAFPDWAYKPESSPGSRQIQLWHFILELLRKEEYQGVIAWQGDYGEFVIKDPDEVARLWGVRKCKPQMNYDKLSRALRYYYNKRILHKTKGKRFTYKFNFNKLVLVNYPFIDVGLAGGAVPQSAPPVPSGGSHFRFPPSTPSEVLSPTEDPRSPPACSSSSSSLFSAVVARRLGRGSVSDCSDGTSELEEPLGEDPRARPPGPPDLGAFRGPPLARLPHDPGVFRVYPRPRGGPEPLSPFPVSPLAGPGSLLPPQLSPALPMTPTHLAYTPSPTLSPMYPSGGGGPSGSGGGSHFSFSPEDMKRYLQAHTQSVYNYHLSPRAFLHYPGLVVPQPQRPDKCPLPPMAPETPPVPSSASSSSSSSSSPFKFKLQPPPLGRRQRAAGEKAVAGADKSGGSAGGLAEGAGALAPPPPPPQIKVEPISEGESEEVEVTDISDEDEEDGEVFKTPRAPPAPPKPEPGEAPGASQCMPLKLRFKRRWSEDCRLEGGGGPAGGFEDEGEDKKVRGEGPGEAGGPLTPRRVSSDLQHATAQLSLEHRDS
# Method in brief: as §1
# ETV3L = target: T7, ETV3L (Homo sapiens, UniProt Q6ZN32 1-361); conditions: protein: recombinant; tags: N-terminal GST; dsDNA, one strand shown
# T7 sequence: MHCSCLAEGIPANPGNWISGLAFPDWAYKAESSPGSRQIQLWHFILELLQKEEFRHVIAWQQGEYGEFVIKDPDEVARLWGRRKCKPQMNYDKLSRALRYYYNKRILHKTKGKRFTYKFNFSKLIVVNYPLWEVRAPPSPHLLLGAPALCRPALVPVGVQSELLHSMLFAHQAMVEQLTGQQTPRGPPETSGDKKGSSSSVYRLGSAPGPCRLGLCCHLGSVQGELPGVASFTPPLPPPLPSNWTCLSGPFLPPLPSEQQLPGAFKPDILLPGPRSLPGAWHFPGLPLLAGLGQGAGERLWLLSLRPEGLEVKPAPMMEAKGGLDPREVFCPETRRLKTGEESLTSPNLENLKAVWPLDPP
# Method in brief: as §1
# ETS2 = target: T8, ETS2 (Homo sapiens, UniProt P15036 1-469); conditions: protein: recombinant; tags: N-terminal GST; dsDNA, one strand shown
# T8 sequence: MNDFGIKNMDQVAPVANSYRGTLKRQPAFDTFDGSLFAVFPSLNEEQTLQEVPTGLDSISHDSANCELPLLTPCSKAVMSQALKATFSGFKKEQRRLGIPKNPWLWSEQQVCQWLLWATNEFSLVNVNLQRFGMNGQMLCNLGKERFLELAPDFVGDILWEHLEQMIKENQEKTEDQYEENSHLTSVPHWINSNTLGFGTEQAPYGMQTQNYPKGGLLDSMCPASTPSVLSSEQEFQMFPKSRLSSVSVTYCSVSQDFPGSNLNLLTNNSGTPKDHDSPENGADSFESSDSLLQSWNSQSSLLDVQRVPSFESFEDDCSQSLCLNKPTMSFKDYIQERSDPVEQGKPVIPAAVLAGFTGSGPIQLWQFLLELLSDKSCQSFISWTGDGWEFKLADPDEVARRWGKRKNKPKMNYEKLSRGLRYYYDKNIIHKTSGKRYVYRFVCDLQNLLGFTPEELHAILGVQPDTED
# Method in brief: as §1
# SPDEF = target: T9, SPDEF (Homo sapiens, UniProt O95238 1-335); conditions: protein: recombinant; tags: N-terminal GST; dsDNA, one strand shown
# T9 sequence: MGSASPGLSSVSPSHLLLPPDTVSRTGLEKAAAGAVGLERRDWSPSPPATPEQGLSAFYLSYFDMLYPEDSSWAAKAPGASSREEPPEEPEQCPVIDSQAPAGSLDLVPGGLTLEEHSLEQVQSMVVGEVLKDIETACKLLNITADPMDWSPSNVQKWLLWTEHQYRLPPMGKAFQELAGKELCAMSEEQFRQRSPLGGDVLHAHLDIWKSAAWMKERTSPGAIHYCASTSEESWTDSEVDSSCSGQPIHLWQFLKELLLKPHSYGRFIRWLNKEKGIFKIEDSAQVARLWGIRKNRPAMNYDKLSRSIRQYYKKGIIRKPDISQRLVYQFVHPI
# Method in brief: as §1
# ETV7 = target: T10, ETV7 (Homo sapiens, UniProt Q9Y603 1-341); conditions: protein: recombinant; tags: N-terminal GST; dsDNA, one strand shown
# T10 sequence: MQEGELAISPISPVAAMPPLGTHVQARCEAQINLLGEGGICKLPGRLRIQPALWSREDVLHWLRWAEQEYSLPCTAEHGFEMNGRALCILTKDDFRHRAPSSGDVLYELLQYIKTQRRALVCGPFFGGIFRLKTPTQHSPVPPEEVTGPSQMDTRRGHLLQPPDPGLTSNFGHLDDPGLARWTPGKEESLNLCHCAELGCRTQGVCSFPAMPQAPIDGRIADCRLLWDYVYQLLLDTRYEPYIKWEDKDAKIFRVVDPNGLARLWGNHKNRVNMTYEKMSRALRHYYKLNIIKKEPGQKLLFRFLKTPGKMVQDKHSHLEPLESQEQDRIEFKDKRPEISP
# Method in brief: as §1
# ELF5 = target: T11, ELF5 (Homo sapiens, UniProt Q9UKW6-2 1-255); conditions: protein: recombinant; tags: N-terminal GST; dsDNA, one strand shown
# T11 sequence: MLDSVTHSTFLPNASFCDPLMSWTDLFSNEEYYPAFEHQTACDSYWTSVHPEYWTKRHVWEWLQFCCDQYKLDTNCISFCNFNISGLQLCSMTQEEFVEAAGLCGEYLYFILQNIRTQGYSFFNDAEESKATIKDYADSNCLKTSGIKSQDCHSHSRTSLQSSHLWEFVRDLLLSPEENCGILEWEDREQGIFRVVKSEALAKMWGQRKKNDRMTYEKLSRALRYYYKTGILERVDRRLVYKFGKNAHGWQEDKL
# Method in brief: as §1
# ETV3 = target: T12, ETV3 (Homo sapiens, UniProt P41162-2 1-143); conditions: protein: recombinant; tags: N-terminal GST; dsDNA, one strand shown
# T12 sequence: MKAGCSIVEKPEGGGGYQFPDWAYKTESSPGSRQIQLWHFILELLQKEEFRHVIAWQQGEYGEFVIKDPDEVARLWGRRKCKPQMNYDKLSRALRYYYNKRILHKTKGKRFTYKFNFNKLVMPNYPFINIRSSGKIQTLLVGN
# Method in brief: as §1
# ETV6 = ETV6 (Homo sapiens, UniProt P41212 1-452); conditions: protein: recombinant; tags: N-terminal GST; dsDNA, one strand shown
# ETV6, sequence (P41212 whole entry): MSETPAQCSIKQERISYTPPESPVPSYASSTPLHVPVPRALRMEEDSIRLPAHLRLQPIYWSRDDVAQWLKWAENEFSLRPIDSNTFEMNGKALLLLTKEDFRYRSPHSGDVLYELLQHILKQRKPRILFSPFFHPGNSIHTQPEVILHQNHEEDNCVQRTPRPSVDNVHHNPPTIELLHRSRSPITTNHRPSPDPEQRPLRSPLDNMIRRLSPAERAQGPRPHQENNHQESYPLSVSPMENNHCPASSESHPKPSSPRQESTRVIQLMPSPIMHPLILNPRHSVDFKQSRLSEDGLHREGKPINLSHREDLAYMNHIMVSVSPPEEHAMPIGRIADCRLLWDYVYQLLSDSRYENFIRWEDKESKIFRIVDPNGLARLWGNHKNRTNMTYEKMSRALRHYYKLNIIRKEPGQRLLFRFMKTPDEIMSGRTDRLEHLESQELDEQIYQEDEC
# Method in brief: as §1
sequence,measurement,setting,value
TACGCC,binding signal,FEV,"1.25 fold enrichment (6-mer frequency, TF over GST control)"
same,binding signal,ETV5,"1.26 fold enrichment (6-mer frequency, TF over GST control)"
same,binding signal,HSF1,"1.17 fold enrichment (6-mer frequency, TF over GST control)"
same,binding signal,SPIC,"1.32 fold enrichment (6-mer frequency, TF over GST control)"
same,binding signal,ELF4,"1.29 fold enrichment (6-mer frequency, TF over GST control)"
same,binding signal,ELK4,"1.24 fold enrichment (6-mer frequency, TF over GST control)"
same,binding signal,ETV2,"1.02 fold enrichment (6-mer frequency, TF over GST control)"
same,binding signal,ELF3,"1.14 fold enrichment (6-mer frequency, TF over GST control)"
same,binding signal,CRX,"1.2 fold enrichment (6-mer frequency, TF over GST control)"
same,binding signal,ETV1,"1.22 fold enrichment (6-mer frequency, TF over GST control)"
same,binding signal,ERF,"1.36 fold enrichment (6-mer frequency, TF over GST control)"
same,binding signal,ETV3L,"1.36 fold enrichment (6-mer frequency, TF over GST control)"
same,binding signal,ETS2,"1.29 fold enrichment (6-mer frequency, TF over GST control)"
same,binding signal,SPDEF,"1.26 fold enrichment (6-mer frequency, TF over GST control)"
same,binding signal,ETV7,"1.19 fold enrichment (6-mer frequency, TF over GST control)"
same,binding signal,ELF5,"1.2 fold enrichment (6-mer frequency, TF over GST control)"
same,binding signal,ETV3,"1.27 fold enrichment (6-mer frequency, TF over GST control)"
same,binding signal,ETV6,"1.28 fold enrichment (6-mer frequency, TF over GST control)"
